Screening results as filed in PubChem BioAssay.
SENP6 block: SENP6 protease inhibitors, primary screen, biochemical, luminescence, uHTS; Sentrin-specific protease 6 (Homo sapiens), Q9GZR1; Recombinant SENP6 catalytic domain, aminoluciferin luminescence; inhibition, % at 10 µM; actives 1.8% (n = 330,000); AID 2599, 2010;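 active means inhibition above about 50% at the single tested dose, limit read from the data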;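 further: plate controls were DMSO wells with enzyme for no effect and DMSO wells lacking enzyme for full effect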
AHR activator: AHR activators, primary screen, cell-based, luminescence, luciferase reporter, human; Aryl hydrocarbon receptor (Homo sapiens), P35869; activation, % at 5 µM; AHR-responsive luciferase reporter cells; actives 2.5% (n = 320,000); AID 2796, 2010; in the data active means activation above about 47%;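 further: 0% = vehicle wells and 100% = reference agonist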
SENP8 block-1: human SENP8 protease inhibitors, primary screen, biochemical, fluorescence, Nedd8 protein substrate, uHTS; Sentrin-specific protease 8 (Homo sapiens), Q96LD8; recombinant SENP8; inhibition, % at 20 µM; actives 0.64% (n = 360,000); AID 602440, 2012; in the data active means inhibition mostly above about 40%, no sharp cut-off; inactive means mostly below about 27%
SENP8 block-2: SENP8 protease inhibitors, primary screen, biochemical, luminescence; purified SENP8, Z-RLRGG-aminoluciferin cleavage; inhibition, % at 10 µM; actives 1.2% (n = 330,000); AID 2540, 2010; in the data active means inhibition above about 50%
EBI2 block: EBI2 receptor antagonists, beta-arrestin recruitment, primary screen, cell-based, luminescence, 7a,25-OHC stimulation, uHTS. actives 0.81% (n = 360,000). G-protein coupled receptor 183 (Homo sapiens), P32249. inhibition, % at 5 µM. 7a,25-OHC stimulated; in the data active means inhibition above about 38%;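 further: enzyme fragment complementation signal reports receptor beta-arrestin coupling in cells; 0% = agonist plus DMSO wells and 100% = wells without agonist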
SENP7 inh: SENP7 protease inhibitors, primary screen, biochemical, luminescence, uHTS | Sentrin-specific protease 7 (Homo sapiens), Q9BQF6 | recombinant SENP7, Z-RLRGG-aminoluciferin luminescence, 40 min | inhibition, % at 5 µM | actives 1.5% (n = 330,000);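 active means inhibition above about 50% at the single test dose, limit read from the data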;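 further: plate controls were DMSO with enzyme for no effect and no enzyme buffer wells for full effect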
Target sequence (Q9BQF6 706-1050 limits assumed): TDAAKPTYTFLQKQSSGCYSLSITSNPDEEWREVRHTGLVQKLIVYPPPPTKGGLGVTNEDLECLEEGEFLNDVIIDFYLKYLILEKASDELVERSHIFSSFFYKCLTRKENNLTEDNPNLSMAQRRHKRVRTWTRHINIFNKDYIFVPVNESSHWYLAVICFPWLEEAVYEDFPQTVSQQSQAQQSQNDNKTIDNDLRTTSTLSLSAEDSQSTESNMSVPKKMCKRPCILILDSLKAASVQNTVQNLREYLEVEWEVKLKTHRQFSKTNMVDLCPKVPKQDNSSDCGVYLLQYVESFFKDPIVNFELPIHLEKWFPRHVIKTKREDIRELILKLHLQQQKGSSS
* marks the source's active call; other numbers are inactive results. The list is not random: actives were taken first. Their share in the collection is about 5%.

What do the screens show for `COc1cc(C(=O)NCC(c2cccs2)N2CCc3ccccc32)cc(OC)c1OC` (stereo unspecified)?
SENP6 block: -3; AHR activator: 48*; SENP8 block-1: 14; SENP8 block-2: -1; EBI2 block: 16; SENP7 inh: -3

Results for CCN(CC)c1ccc2c(C)c(Cl)c(=O)oc2c1 ?
SENP6 block: 6; AHR activator: 40; SENP8 block-1: -430; SENP8 block-2: -5; EBI2 block: -3; SENP7 inh: 4

Results for CC(NC(=O)c1cc(Br)ccc1Br)c1ccccc1 (stereo unspecified) ?
SENP6 block: -1; AHR activator: -1; SENP8 block-2: -5; SENP7 inh: 1

How did CNS(=O)(=O)c1ccc(CNC[C@H]2O[C@@H](n3cnc(C(N)=O)n3)[C@H](O)[C@@H]2O)cc1 do in these assays?
SENP8 block-1: 11; EBI2 block: -1

Results for CCn1c2ccccc2c2cc(NC(=O)COC(=O)c3cc(Cl)c(N)cc3OC)ccc21 ?
SENP6 block: -19; AHR activator: 73*; SENP8 block-1: -159; SENP8 block-2: 3; EBI2 block: 12; SENP7 inh: 5

What do the screens show for `COc1ccc(-c2coc3cc(O)ccc3c2=O)cc1`?
SENP6 block: 27; AHR activator: 4; SENP8 block-1: -297; SENP8 block-2: 14; EBI2 block: -6; SENP7 inh: 2

What do the screens show for `CCn1nc(C)cc1-c1nnc(Sc2ncc([N+](=O)[O-])s2)n1C`?
SENP6 block: -8; AHR activator: 2; SENP8 block-1: 29; SENP8 block-2: 9; EBI2 block: 25; SENP7 inh: 3

How did Oc1ccccc1-n1c(-c2ccccc2)ccc1-c1ccccc1 do in these assays?
SENP6 block: 20; AHR activator: 51*; SENP8 block-1: -273; SENP8 block-2: 9; EBI2 block: 18; SENP7 inh: 7

What do the screens show for `CC(C)N1C(=O)CCC1C(=O)NCc1ccc(F)cc1Cl` (stereo unspecified)?
SENP6 block: -10; AHR activator: 1; SENP8 block-1: 13; SENP8 block-2: -15; EBI2 block: 2; SENP7 inh: -5

How did C=CCN1C(=O)/C(=C2\SC(N3CCOCC3)=NC2=O)c2cc(Br)ccc21 do in these assays?
SENP6 block: -8; AHR activator: 43; SENP8 block-1: 41*; SENP8 block-2: -13; EBI2 block: 23; SENP7 inh: -9

How did CCN(CC)c1ccc2c(c1)oc(=O)c1c(Cl)cc(=O)oc12 do in these assays?
SENP6 block: -1; AHR activator: 15; SENP8 block-1: -281; SENP8 block-2: 3; EBI2 block: 62*; SENP7 inh: 2

What do the screens show for `CN1C(=O)C2(Oc3ccccc3C3CC(c4ccccc4)=NN32)c2ccccc21` (stereo unspecified)?
SENP6 block: -1; AHR activator: 54*; SENP8 block-1: -11; SENP8 block-2: -6; EBI2 block: -18; SENP7 inh: -7

What do the screens show for `CCN1C(c2ccc(F)cc2)=CS/C1=C(/C#N)c1nnc2n1-c1ccccc1SC2`?
SENP8 block-1: 22; EBI2 block: 10

Results for Cc1ccc(S(=O)(=O)/N=C2\C=C(Nc3cccc(C(=O)O)c3)C(=O)c3ccccc32)cc1 ?
SENP6 block: 91*; AHR activator: 14; SENP8 block-1: 83*; SENP8 block-2: 93*; EBI2 block: -2; SENP7 inh: 64*

How did C=CCn1c(SCc2ccccc2Cl)nnc1-c1sc2nc(C)cc(C)c2c1N do in these assays?
SENP6 block: 0; AHR activator: 79*; SENP8 block-1: -407; SENP8 block-2: -19; EBI2 block: -12; SENP7 inh: -7

What do the screens show for `Cc1ccccc1NC(=O)N1CCN(c2ncccn2)CC1`?
SENP6 block: 0; AHR activator: -1; SENP8 block-1: 5; SENP8 block-2: -9; EBI2 block: 5; SENP7 inh: 2

What do the screens show for `COc1ccc(OC)c(NC(=O)NCCCCc2ccccc2)c1`?
SENP6 block: -9; AHR activator: 33; SENP8 block-1: 1; SENP8 block-2: -14; EBI2 block: 10; SENP7 inh: -9

What do the screens show for `O=C1NC[C@@H](CCCCN2C[C@H](Cc3ccc(O)cc3)N(Cc3ccccc3)C(=O)C2=O)N(CCc2ccc(O)cc2)C1=O`?
SENP8 block-1: 8; EBI2 block: 3
